# PubChem BioAssay AID2553 (Johns Hopkins Ion Channel Center, 2010)
# The whole screen tested about 310,000 compounds, of which about 3,300 (1.1%) were called active.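 How the source made its calls: active means B-score under library mean minus 3 SD, initial fluorescence not abnormally high, positive integrated signal ratio; inactive means the rest.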 The full list was thinned out, with actives kept by preference.
# Target: Short transient receptor potential channel 6 (Mus musculus) (UniProt Q61143)
# Sequence (Q61143 whole entry, looked up): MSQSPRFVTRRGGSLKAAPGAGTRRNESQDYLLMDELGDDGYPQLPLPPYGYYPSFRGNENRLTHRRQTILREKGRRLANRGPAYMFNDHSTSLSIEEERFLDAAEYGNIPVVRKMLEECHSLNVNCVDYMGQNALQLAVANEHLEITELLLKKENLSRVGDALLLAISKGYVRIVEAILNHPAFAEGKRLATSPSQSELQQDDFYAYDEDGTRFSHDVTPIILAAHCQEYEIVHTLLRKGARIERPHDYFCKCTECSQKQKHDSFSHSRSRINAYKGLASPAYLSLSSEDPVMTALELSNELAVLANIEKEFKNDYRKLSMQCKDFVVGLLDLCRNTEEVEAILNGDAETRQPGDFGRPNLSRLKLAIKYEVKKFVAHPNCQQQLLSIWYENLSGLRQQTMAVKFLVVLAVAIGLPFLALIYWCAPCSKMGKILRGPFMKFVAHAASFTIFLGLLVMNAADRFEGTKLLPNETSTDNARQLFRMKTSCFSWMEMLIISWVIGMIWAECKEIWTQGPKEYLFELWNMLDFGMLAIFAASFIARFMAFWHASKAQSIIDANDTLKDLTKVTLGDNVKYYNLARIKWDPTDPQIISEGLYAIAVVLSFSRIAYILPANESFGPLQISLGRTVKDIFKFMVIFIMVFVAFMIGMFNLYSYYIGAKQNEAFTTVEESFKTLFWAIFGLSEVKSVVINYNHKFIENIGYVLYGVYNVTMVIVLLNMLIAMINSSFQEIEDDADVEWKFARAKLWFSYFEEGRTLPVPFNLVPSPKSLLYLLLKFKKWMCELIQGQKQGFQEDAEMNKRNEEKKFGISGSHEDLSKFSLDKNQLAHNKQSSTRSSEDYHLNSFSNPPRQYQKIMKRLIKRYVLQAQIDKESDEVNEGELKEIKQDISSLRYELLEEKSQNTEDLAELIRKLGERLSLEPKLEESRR
# Experiment: mouse TRPC6 channel inhibitors, primary screen, cell-based, HEK293, membrane potential dye (AID 2553);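 on B-score: B-score derived from integrated fluorescence ratio over the kinetic read; more negative B-score means stronger inhibition of depolarization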
# Conditions: ACh-evoked depolarization, at 10 µM; active compounds read low
row,Compound,B-score
1,CCOc1cccc(=NC2CCCCC2)c2c(C)[nH]c(C)c12,-8.34 (active)
2,CC1=C2C(=O)C3C(CC=C4CC(OC5OC(O)C(O)C(O)C5CO)CCC43C)C2CCC12OC1CC(C)CNC1C2C (stereo not given),inactive
3,COCc1cc(OC(=O)N(C)C)nc(-c2ccc(C)c(Cl)c2)n1,inactive
4,CN1CCN(c2cc(N3CCNCC3)ccc2[N+](=O)[O-])CC1,-9.48 (active)
5,CC1=C(C(=O)Nc2ccccc2)S(=O)(=O)CCO1,inactive
6,O=c1[nH]c(O)c(C=Nc2cc(F)cc(F)c2)c(=O)[nH]1,inactive
7,C[N+]12CN3CN(CN(C3)C1)C2,inactive
8,CC(Cc1ccccc1)NC=O (stereo not given),inactive
9,CCCCCCCCCCCCn1ccc(=N)cc1,-8.97 (active)
10,CC(C)(C)[C@]1(O)C[C@@H]2OC(=O)C[C@@]23C(=O)O[C@@H]2OC(=O)[C@H](O)[C@]213,inactive
11,NCCc1c[nH]c2ccc(O)cc12,inactive
12,Cc1nc2ccc(N3CCN(C)CC3)cc2nc1C,inactive
13,CC1=CC(=Cc2sc3ccccc3[n+]2C)C=C(C)O1,-5.72 (active)
14,CCOP(=S)(OCC)C(O)CCCCCn1c(=O)c(F)cn(C2CCCO2)c1=O (stereo not given),inactive
15,CCCCCCN=C(CC)c1c(O)n(CCCC)c(=O)[nH]c1=O,inactive
16,Cc1cccc(OP(=O)(Oc2cccc(C)c2)OC(c2ccccc2)C(F)(F)F)c1 (stereo not given),inactive
17,CCOP(=O)(OCC)C(NC(=O)c1ccc(C)cc1)C(Cl)(Cl)Cl (stereo not given),inactive
18,CC1(C)Cc2c(C#N)c(N3CCNCC3)nc(-c3ccco3)c2CS1,-5.98 (active)
19,COc1c(O)ccc2c1-c1c3c(cc4c1C(C2)N(C)CC4)OCO3 (stereo not given),inactive
20,CCN1CCN(c2ccc([N+](=O)[O-])cc2C#N)CC1,inactive
21,c1ccc(CC2CCCCN2)cc1 (stereo not given),inactive
22,c1ccc(C2NCc3ccccc3-n3cccc32)cc1 (stereo not given),inactive
23,N=c1ccccn1Cc1ccccc1,inactive
24,COc1ccccc1NC(=O)N1C[C@@H]2C[C@@H](C1)c1cccc(=O)n1C2,inactive
25,Cc1nn(Cc2ccccc2Cl)c(Cl)c1C(=O)OC(C(=O)NC(N)=O)C(C)C (stereo not given),inactive
26,Cc1nc2ccccn2c1P(=S)(N1CCCCC1)N1CCCCC1,inactive
27,COc1ccc(Br)cc1CNCCc1cccc(Cl)c1,inactive
28,N[C@@H](Cc1c[nH]c2ccccc12)c1nnc(SCc2c(F)cccc2Cl)o1,inactive
29,COc1cccc(-c2nc3ccc(N4CCN(C)CC4)cc3[nH]2)c1,-9.09 (active)
30,CN1CCN(Cc2ccc(OC(F)(F)F)cc2)CC1,inactive
